# Inconclusive results are not listed. The source made the active and inactive calls. Calls come from the whole dose curve; as a rule, active = well fitted activation curve with a large enough effect in the repeat runs; inconclusive = weak or mixed curves; inactive = flat fitted curve, though single readings scatter.
# Experiment: Caspase-3/7 induction in HepG2 cells by small molecules, qHTS assay (AID 1346978); note: nearly all actives have a fitted effect of over 15% in size
# Conditions: HepG2 caspase-3/7 activation, Caspase-Glo luminescence, 17 h; series mostly up to 92.4 µM
# From the text: National Center for Advancing Translational Sciences [NCATS] NIH Chemical Genomics Center [NCGC] U.S. Environmental Protection Agency [EPA] National Institutes of Environmental Health Sciences [NIEHS] National Toxicology Program [NTP] Assay overview: Apoptosis is a process of programmed cell death and plays a central role in the development of multicellular organisms. It is a highly regulated process and induces cell death by activating caspases, which are the members of cysteine aspartic acid-specific protease (caspase) family. Caspases involved in apoptosis are classified by their mechanism of action as initiator caspases (caspase-2, -8, -9 and -10) and executioner caspases (caspase-3, -6, and -7). Inhibition of apoptosis results in number of cancers, autoimmune diseases, inflammatory diseases and viral infection. To identify small molecule compounds that induce apoptosis, a homogeneous, luminescent Caspase-Glo 3/7 assay was used. Wild type HepG2 cells were used to screen Tox21 libraries for identifying caspase-3/7 activity inducers.
# Assay Protocol Summary: HepG2 cells were dispensed at 2,000 per well in 5uL of culture medium into white solid bottom 1536-well plates (Corning Life Sciences, Corning, NY) using a Multidrop Combi (Thermo Scientific, Waltham, MA) dispenser. The assay plates were incubated at 37 C and 5% CO2 for 5hr, and then 23nL of compounds dissolved in DMSO and positive control were transferred using a Pintool station (Wako, San Diego, CA). The assay plates were incubated at 37C and 5% CO2 for 17hr. For caspase-3/7 activity read, 4uL of Caspase-Glo 3/7 reagent (Promega Corporation, Madison, WI) was added to each well of the assay plates using Flying Reagent Dispenser (FRD, Aurora Discovery, San Diego, CA) and incubated the assay plates at room temperature for 30min. The luminescence signal was quantified using a ViewLux plate reader (Perkin Elmer, Shelton, CT).
row,SMILES,outcome
1,CCOC(=O)COc1ccc2c(C)c(CCN(CC)CC)c(=O)oc2c1Cl,inactive
2,CCCCCCC(=O)c1ccccc1,inactive
3,O=c1c(O)c(O)c1=O,inactive
4,Cc1ccc(N)nc1,inactive
5,CCC(C)SSC(C)CC (stereo not given),inactive
6,CC(=O)SCC(CC(=O)c1ccc(C)cc1)C(=O)O (stereo not given),inactive
7,CN1CCN(C(=O)C2CCCCC2)CC1,inactive
8,CC(C)CC(O)Cc1ccccc1 (stereo not given),inactive
9,CCCCCCCCCCCC(C)=O,inactive
10,Cc1cc(N)no1,inactive
11,CC(=O)c1c(C)cc(C(C)(C)C)cc1C,inactive
12,C=CC(=O)OCC[N+](C)(C)C,inactive
13,C[n+]1ccccc1/C=N/O,inactive
14,CC(C)(C)C(=O)CCc1ccc(Cl)cc1,inactive
15,Cc1nc2ccc(Cl)cc2[nH]1,inactive
16,CC(CC(=O)Cl)CC(C)(C)C (stereo not given),inactive
17,COc1ccc(Cl)cc1C,inactive
18,BrCCOc1ccccc1,inactive
19,COc1cc(C(=O)NC2CCCNC2)cc(OC)c1OC (stereo not given),inactive
20,CCCCCCC(O)CO (stereo not given),inactive

row,SMILES,outcome
1,O=C(O)P(=O)(O)O,inactive
2,CCCCC(CC)CCC(CC(C)C)OS(=O)(=O)O (stereo not given),inactive
3,O=C1CCCc2c(O)cccc21,inactive
4,CC(O)CCCCn1c(=O)c2c(ncn2C)n(C)c1=O (stereo not given),inactive
5,CCOCCOCCOC(C)=O,inactive
6,CC(CN1CC(=O)NC(=O)C1)N1CC(=O)NC(=O)C1 (stereo not given),inactive
7,CC(=O)OCC(=O)[C@@]1(O)CC[C@H]2[C@@H]3CCC4=CC(=O)C=C[C@]4(C)[C@H]3[C@@H](O)C[C@@]21C,inactive
8,COC(C)(C)CC(C)=O,inactive
9,CCN1CCN(C(=O)N[C@@H](C(=O)N[C@@H]2C(=O)N3C(C(=O)O)=C(CSc4nnnn4C)CS[C@H]23)c2ccc(O)cc2)C(=O)C1=O,inactive
10,CC(O)C(CO)C(C)O (stereo not given),inactive
11,CC/C=C\CCCCCCCCCCOC(C)=O,inactive
12,COC(=O)c1ccc(C(=O)O)cc1,inactive
13,Cc1ccccc1OCC(=O)O,inactive
14,Cc1ccc2cccnc2c1,inactive
15,Clc1ccc2c(c1)Nc1ccccc1S2,inactive
16,COC(=O)/C=C(\C)CCC=C(C)C,inactive
17,CCOC(=O)CN1CCCC1=O,inactive
18,CC(=O)OC1CCC(C(C)(C)C)CC1 (stereo not given),inactive
19,CC(C)c1cc(C(C)C)cc(C(C)C)c1,inactive
20,COC(=O)N/N=C/c1c[n+]([O-])c2ccccc2[n+]1[O-],inactive
